This note sets out measurements from publication PMC7819943, “Rice protein-binding microarrays: a tool to detect cis-acting elements near promoter regions in rice”.

Over roughly 39,000 sequences, “fluorescence intensity (a.u.)” has its median near 4,300; the highest 2% begin near 39,000. Shown is part of a subset that was picked to be rich in the highest values.

The test addresses T1, OsSMF1 (Oryza sativa, UniProt Q6ZLB0 1-436).
T1 sequence: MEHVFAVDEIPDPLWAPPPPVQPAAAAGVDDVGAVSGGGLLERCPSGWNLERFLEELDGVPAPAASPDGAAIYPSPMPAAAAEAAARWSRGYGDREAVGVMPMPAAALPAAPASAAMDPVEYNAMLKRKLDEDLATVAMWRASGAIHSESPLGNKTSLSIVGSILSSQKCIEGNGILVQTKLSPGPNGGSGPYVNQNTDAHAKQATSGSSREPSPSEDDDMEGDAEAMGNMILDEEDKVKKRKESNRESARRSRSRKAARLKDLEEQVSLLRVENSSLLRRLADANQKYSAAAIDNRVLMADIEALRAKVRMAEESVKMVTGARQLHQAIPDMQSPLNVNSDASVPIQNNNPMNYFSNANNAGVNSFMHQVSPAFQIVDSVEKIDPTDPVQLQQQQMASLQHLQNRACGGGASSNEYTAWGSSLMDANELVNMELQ
The experiment in a line: protein-binding microarray (RPBM); PBS, 2% BSA, 51.3 ng/ul salmon testes DNA, 50 uM zinc acetate, 200 nM TF, 25 C, 1 h; high values mean tight binding. As to conditions: protein: recombinant; tags: N-terminal polyhistidine and DsRed monomer fusion (pET32a); chain copies: 2; label: CyDye5-dUTP incorporated in the synthesized complementary strand; 3' TTTTT single-stranded linker to array surface; dsDNA, one strand shown. Put shortly: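 Polyhistidine-tagged DsRed fusions of transcription factors, joined at the N-terminus, were expressed in E. coli BL21-CodonPlus and isolated on Ni–NTA. They were incubated at 200 nM for 1 h at 25 °C on a custom Agilent array, double-stranded and BSA-blocked, in PBS with 2% BSA, salmon testes DNA and 50 µM zinc acetate. The binding signal is per-feature fluorescence intensity (arbitrary units) read on an Axon 4000B scanner after washing.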
As for “GCCCAGCGTGCACGGCGCGACGGACTCGCGCGGCACTAGCCGGAGTCACCTAGTGCAG”, the binding signal was 5790 fluorescence intensity (a.u.).

Regarding “GGCCAGCCGTGTAGGCGGAGGCACCACTCGGCGGCGACGGCGGAGTCACCTAGTGCAG”, the binding signal was 49900 fluorescence intensity (a.u.).

As for “TGCTGAGTGAGTGATGAGTGTGCGAATGTGTGATCGATCGCGGAGTCACCTAGTGCAG”, the binding signal was 3860 fluorescence intensity (a.u.).

As to “ATTATTCATAAGCTGAATATTCTTATTCATACATTCGGATCGGAGTCACCTAGTGCAG”, the binding signal was 6460 fluorescence intensity (a.u.).

As to “CCAGGTCAACATTGCCACGTGTGCGGCCACGTCAGCGAAACGGAGTCACCTAGTGCAG”, the binding signal is 33400 fluorescence intensity (a.u.).

With “GGCTATTGGGAGCCACGTCAGCCGGTGGCCTCCGCCATCGCGGAGTCACCTAGTGCAG”, the binding signal is 22600 fluorescence intensity (a.u.).

For “CGAAGACTAAGTCAACACCACCACGTAGTCGCCACATCAGCGGAGTCACCTAGTGCAG”, the binding signal was 8880 fluorescence intensity (a.u.).

As to “CTAGGTCAACACCGCCATGTCAGCGCCACGTCAGCGAAACCGGAGTCACCTAGTGCAG”, the binding signal was 28700 fluorescence intensity (a.u.).

As for “CACGTGGGACGAAAACTAGGTCAACATCGCCACGTCAGCGCGGAGTCACCTAGTGCAG”, the binding signal was 45900 fluorescence intensity (a.u.).

Consider “GCCACGTGGGATGAAGCCTAAGTCAACATCGCCACGTCAGCGGAGTCACCTAGTGCAG”, for which the binding signal is 43200 fluorescence intensity (a.u.).

With “GACTTGATTACCACGCGTATACTATATAGGACAAAATTGCCGGAGTCACCTAGTGCAG”, the binding signal is 3190 fluorescence intensity (a.u.).

For “TGTTCCTCCACGTCGCTCCGCCGCTCCGCCCGCCTTGCTTCGGAGTCACCTAGTGCAG”, the binding signal was 5090 fluorescence intensity (a.u.).

Turning to “TCCGGAGAGTTGACGCAGCGTCAACCGGGTCCGTCGTTCTCGGAGTCACCTAGTGCAG”, the binding signal is 3800 fluorescence intensity (a.u.).

“AATCGCGAGATATCCACGTGAGATTGCGCAGCGAGACGCGCGGAGTCACCTAGTGCAG”: the binding signal is 5140 fluorescence intensity (a.u.).

In the case of “ATGAGAGATAAGTAGATGACACATTCACAGTTGCTATAGTCGGAGTCACCTAGTGCAG”, the binding signal is 4040 fluorescence intensity (a.u.).

For “AAGCTAGCGGTCACCCAGTCAGCTCACCCCGAGACGCACCCGGAGTCACCTAGTGCAG”, the binding signal was 4400 fluorescence intensity (a.u.).

Take “CGCAGTTGCTTCTGCAAAAGAGATTGATGACAAGGATCACCGGAGTCACCTAGTGCAG”: the binding signal is 3530 fluorescence intensity (a.u.).

“TCGATCGACATGGTGAATTGGCGATCGGGTTGGCTCGGCTCGGAGTCACCTAGTGCAG”: the binding signal is 3170 fluorescence intensity (a.u.).

Turning to “GCCACGTAGGTGCCATGTGGCACCACGTCAGCAAAATTGCCGGAGTCACCTAGTGCAG”, the binding signal was 49100 fluorescence intensity (a.u.).

For “TTATTTCTACTGCCACGTAGGTGCCACGTCAACGCCACGTCGGAGTCACCTAGTGCAG”, the binding signal was 37400 fluorescence intensity (a.u.).

As to “TAAATGTTCGTGTGGCATGCCACATCAGCACCACGTAGGACGGAGTCACCTAGTGCAG”, the binding signal is 21400 fluorescence intensity (a.u.).

As to “TTTATTTCTACCGCCACGTAGGTGCCATGTCAATGTCACGCGGAGTCACCTAGTGCAG”, the binding signal is 14300 fluorescence intensity (a.u.).

With “TAGGCAAATTACATGGCATGTGCCACGTCGTTGTTGCACCCGGAGTCACCTAGTGCAG”, the binding signal was 16500 fluorescence intensity (a.u.).

“GTAGGTGACATGTGTGGTGTCACACTGACTCAGCCATCACCGGAGTCACCTAGTGCAG”: the binding signal is 10600 fluorescence intensity (a.u.).

With “TTAGACACGTAGGTGCCATGTCAGCCAAAACCACCGAGGGCGGAGTCACCTAGTGCAG”, the binding signal is 17100 fluorescence intensity (a.u.).

Consider “CTACTGACACGTAGGTGCCACCATGGCATGCCACGTCAGCCGGAGTCACCTAGTGCAG”, for which the binding signal was 61500 fluorescence intensity (a.u.).

As for “TTTTATTTCTACTGCCACGTAGGTGCCACGTCAACGCCACCGGAGTCACCTAGTGCAG”, the binding signal is 49800 fluorescence intensity (a.u.).

As to “CATAGATTAATATGAAATATATAACTCCACAAATATGCAACGGAGTCACCTAGTGCAG”, the binding signal was 3500 fluorescence intensity (a.u.).

In the case of “ACACGGCCTATAAATATCTAACCATCCTTTGCCTGTCGAGCGGAGTCACCTAGTGCAG”, the binding signal was 4970 fluorescence intensity (a.u.).

Consider “TGGATTTTGCACCGATCGCACCACGTCTCCGTCTGTTTGCCGGAGTCACCTAGTGCAG”, for which the binding signal was 4240 fluorescence intensity (a.u.).

In the case of “TCGCCCGCACGTGGCCCTCCTCTCCTCCCTCCCACCTCGTCGGAGTCACCTAGTGCAG”, the binding signal was 3380 fluorescence intensity (a.u.).

Turning to “ACCACACACACACTGACACTGTGACACAACACAACACGGCCGGAGTCACCTAGTGCAG”, the binding signal is 6920 fluorescence intensity (a.u.).

With “TCACCAATCACCTGCCCTCACACCAACACGCCACGCGAACCGGAGTCACCTAGTGCAG”, the binding signal is 3750 fluorescence intensity (a.u.).

Take “ATGCTATATAAATGCCACGTTGTGCGAAGACCAAGTCAACCGGAGTCACCTAGTGCAG”: the binding signal is 3510 fluorescence intensity (a.u.).

For the sequence “TTTTATGTATGTATTCAAATATTTCGATGTGACGGAATTTCGGAGTCACCTAGTGCAG”, the binding signal is 4210 fluorescence intensity (a.u.).

“CCACCATGGATCCGACGTGGCACAACCACATTGGTCCCTCCGGAGTCACCTAGTGCAG”: the binding signal was 17700 fluorescence intensity (a.u.).

For “GAAATCTAATTTTATCCACGAGACTATAGTGAGCCTACTCCGGAGTCACCTAGTGCAG”, the binding signal was 39700 fluorescence intensity (a.u.).

For “CACGGACGCAAGGGGCCTGCTAAGCCTCTACAACGCAGCGCGGAGTCACCTAGTGCAG”, the binding signal is 41800 fluorescence intensity (a.u.).

Regarding “CTTGTCGCATCTGAACGTGTCGAGTCACACCTGTGTGTTACGGAGTCACCTAGTGCAG”, the binding signal is 8330 fluorescence intensity (a.u.).

Regarding “CAATATGACATTGTATATGTGAATTGAGTGTAACTTGGTTCGGAGTCACCTAGTGCAG”, the binding signal is 3290 fluorescence intensity (a.u.).

On to “AAAATTATTAACTTCTTGTTTCGATCACCCTAATAAATAGCGGAGTCACCTAGTGCAG”, for which the binding signal is 41000 fluorescence intensity (a.u.).

For the sequence “AATGACAGGACAACGAGGACACCGTGGATATTAAAGACCCCGGAGTCACCTAGTGCAG”, the binding signal is 4140 fluorescence intensity (a.u.).
